In PubChem BioAssay (Tox21):
Records with an inconclusive call do not appear. Activity calls are given as the source filed them. Unless noted, calls follow the shape of the full dose curve.

Columns and labels:
[1] = qHTS assay to identify small molecule antagonists of the sonic hedgehog signaling (Shh) pathway (AID 1259369); also: nearly all actives have a fitted effect of over 45% in size; also: potency is read from the fitted curve at half-maximal effect
Outline: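 NIH/3T3-derived 3T3Gli1-Luc cells with stably integrated Gli1-Luc reporter were preincubated 4hr at 37 C, then given compounds in DMSO plus Shh conditioned medium and incubated 24hr. Firefly luciferase luminescence read after 30min reagent at room temperature.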

[2] = molecular target: Estrogen receptor beta (Homo sapiens) (UniProt Q92731); test: qHTS assay to identify small molecule agonists of the estrogen receptor beta (ER-beta) signaling pathway (AID 1259377; active = well fitted activation curve with a large enough effect in the signal ratio in the repeat runs, not every such curve was filed as active; the % refers to the signal ratio)
Sequence of Estrogen receptor beta (Homo sapiens) (Q92731 whole entry, looked up): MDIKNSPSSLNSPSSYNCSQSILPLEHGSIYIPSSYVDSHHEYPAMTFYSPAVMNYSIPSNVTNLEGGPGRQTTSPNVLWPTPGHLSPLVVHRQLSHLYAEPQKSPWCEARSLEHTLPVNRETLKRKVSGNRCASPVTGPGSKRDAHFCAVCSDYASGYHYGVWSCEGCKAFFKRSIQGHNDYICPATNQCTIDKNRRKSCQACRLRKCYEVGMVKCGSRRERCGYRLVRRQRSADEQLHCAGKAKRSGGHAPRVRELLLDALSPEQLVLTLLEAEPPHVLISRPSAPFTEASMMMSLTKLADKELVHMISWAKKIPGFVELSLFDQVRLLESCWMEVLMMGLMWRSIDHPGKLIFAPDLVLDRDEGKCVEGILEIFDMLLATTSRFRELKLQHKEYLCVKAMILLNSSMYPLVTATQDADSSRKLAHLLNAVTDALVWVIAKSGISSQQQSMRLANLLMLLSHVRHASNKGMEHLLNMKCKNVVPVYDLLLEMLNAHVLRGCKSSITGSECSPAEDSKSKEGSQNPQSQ
Outline: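 Beta-lactamase reporter readout: fluorescence of LiveBLAzer B/G FRET substrate after 2 h at room temperature, following 16 h compound treatment of ER-beta-UAS-bla HEK293T cells at 37C in 2% charcoal-stripped FBS medium.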

[3] = molecular target: Estrogen receptor beta (Homo sapiens) (UniProt Q92731); test: qHTS assay to identify small molecule antagonists of the estrogen receptor beta (ER-beta) signaling pathway (AID 1259378; active = well fitted inhibition curve with a large enough effect in the signal ratio in the repeat runs, not every such curve was filed as active; the % refers to the signal ratio)
Outline: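 Antagonist mode: compounds added to beta-lactamase reporter HEK293T ER-beta-UAS cells stimulated with E2 (1nM final), 16 hr at 37C. LiveBLAzer B/G FRET substrate, 2 hours room temperature, fluorescence read-out.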

[4] = qHTS assay to identify small molecule agonists of the androgen receptor (AR) signaling pathway in the presence of an antagonist - cell viability counter screen (AID 1259379; active = well fitted curve in the direction sought with a large enough effect in the repeat runs; an effect the other way counts as inactive or inconclusive; also: series mostly up to about 92 µM; nearly all actives have a fitted effect of over 25% in size)
Outline: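 MDA-kb2 human breast carcinoma cells (stable MMTV-luciferase, AR/GR responsive) were seeded 3,000 cells/well, pre-incubated 5 hr at 37C without CO2, then given 3.0uM nilutamide and compounds at 15 concentrations for 16 hr. Viability was read by CellTiter-Fluor fluorescence.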

[5] = qHTS assay to identify small molecule antagonists of the estrogen receptor beta (ER-beta) signaling pathway - cell viability counter screen (AID 1259382; active = well fitted curve in the direction sought with a large enough effect in the repeat runs; an effect the other way counts as inactive or inconclusive;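 also: HEK293T cells carrying ER-beta-UAS-bla reporter stimulated with estradiol; series mostly up to about 92 µM; nearly all actives have a fitted effect of over 55% in size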)
Outline: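 ER-beta-UAS-bla HEK293T cells (2,000/well, 2% charcoal-stripped FBS) were pre-incubated 6 hr at 37C, then given compound plus 1nM final 17-beta-estradiol for 16 hr. Viability was read in the same wells by CellTiter-Glo luminescence after 30 min at room temperature.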

[6] = qHTS assay to identify small molecule agonists or antagonists of the thyroid stimulating hormone receptor (TSHR) signaling pathway - wild type cell line counter screen (AID 1259384); also: potency is read from the fitted curve at half-maximal effect
Outline: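 Counter screen in untransfected Hek293: compounds (15-point titration, triplicate) plus phosphodiesterase inhibitor Ro20-1724 added after 18 h plating; 30 min RT. Intracellular cAMP via competitive d2/cryptate immunoassay, 1 h incubation.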

[7] = molecular target: Thyrotropin receptor (Homo sapiens) (UniProt P16473); test: qHTS assay to identify small molecule antagonists of the thyroid stimulating hormone receptor (TSHR) signaling pathway (AID 1259385); also: nearly all actives have a fitted effect of over 20% in size
Sequence of Thyrotropin receptor (Homo sapiens) (P16473 whole entry, looked up): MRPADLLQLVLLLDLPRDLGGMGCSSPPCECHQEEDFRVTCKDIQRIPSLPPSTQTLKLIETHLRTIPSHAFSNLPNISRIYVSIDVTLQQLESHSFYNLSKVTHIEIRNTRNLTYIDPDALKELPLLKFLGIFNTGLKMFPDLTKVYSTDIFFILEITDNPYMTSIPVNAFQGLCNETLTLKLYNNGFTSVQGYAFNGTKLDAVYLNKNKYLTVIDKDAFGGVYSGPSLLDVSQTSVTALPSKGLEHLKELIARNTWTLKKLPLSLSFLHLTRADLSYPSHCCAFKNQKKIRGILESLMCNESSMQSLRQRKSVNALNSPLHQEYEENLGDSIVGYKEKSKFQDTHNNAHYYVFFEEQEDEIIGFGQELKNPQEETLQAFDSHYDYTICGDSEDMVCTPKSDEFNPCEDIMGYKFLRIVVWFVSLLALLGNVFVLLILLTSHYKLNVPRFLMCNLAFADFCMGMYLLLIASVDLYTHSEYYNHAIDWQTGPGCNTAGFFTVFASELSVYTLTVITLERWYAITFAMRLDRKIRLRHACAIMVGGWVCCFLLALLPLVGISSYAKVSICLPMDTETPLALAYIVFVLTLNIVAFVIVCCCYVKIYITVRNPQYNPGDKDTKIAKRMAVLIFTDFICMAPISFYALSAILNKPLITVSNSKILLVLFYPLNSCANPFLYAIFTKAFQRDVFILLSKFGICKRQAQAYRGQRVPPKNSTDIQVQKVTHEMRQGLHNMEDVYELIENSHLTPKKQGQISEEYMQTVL
Outline: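 Antagonist mode: compound-treated TSHR-expressing HEK293 cells were stimulated with 1.5 ng/mL TSH (final) in presence of Ro20-1724 for 30 min at RT. HTRF cAMP detection after 1 h; each compound tested at 15 concentrations, triplicate.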

[8] = qHTS assay to identify small molecule agonists of the estrogen receptor alpha (ER-alpha) signaling pathway in the presence of an antagonist - cell viability counter screen (AID 1259386; active = well fitted curve in the direction sought with a large enough effect in the repeat runs; an effect the other way counts as inactive or inconclusive;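 also: series mostly up to about 92 µM; cells exposed to compounds for 22 h at 37 °C before the viability read; nearly all actives have a fitted effect of over 30% in size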)
Outline: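 VM7Luc4E2 cells (endogenous full-length ER-alpha, 4×ERE-luciferase) were held 5 days in phenol red-free medium with 10% charcoal-stripped FBS, plated, then given 10.0nM ICI-182,780 and compounds at 15 concentrations for 22hr at 37C; viability read by CellTiter-Fluor fluorescence.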

[9] = molecular target: Progesterone receptor (Homo sapiens) (UniProt P06401); test: qHTS assay to identify small molecule agonists of the progesterone receptor (PR) signaling pathway (AID 1346784); also: nearly all actives have a fitted effect of over 30% in size
Sequence of Progesterone receptor (Homo sapiens) (P06401 whole entry, looked up): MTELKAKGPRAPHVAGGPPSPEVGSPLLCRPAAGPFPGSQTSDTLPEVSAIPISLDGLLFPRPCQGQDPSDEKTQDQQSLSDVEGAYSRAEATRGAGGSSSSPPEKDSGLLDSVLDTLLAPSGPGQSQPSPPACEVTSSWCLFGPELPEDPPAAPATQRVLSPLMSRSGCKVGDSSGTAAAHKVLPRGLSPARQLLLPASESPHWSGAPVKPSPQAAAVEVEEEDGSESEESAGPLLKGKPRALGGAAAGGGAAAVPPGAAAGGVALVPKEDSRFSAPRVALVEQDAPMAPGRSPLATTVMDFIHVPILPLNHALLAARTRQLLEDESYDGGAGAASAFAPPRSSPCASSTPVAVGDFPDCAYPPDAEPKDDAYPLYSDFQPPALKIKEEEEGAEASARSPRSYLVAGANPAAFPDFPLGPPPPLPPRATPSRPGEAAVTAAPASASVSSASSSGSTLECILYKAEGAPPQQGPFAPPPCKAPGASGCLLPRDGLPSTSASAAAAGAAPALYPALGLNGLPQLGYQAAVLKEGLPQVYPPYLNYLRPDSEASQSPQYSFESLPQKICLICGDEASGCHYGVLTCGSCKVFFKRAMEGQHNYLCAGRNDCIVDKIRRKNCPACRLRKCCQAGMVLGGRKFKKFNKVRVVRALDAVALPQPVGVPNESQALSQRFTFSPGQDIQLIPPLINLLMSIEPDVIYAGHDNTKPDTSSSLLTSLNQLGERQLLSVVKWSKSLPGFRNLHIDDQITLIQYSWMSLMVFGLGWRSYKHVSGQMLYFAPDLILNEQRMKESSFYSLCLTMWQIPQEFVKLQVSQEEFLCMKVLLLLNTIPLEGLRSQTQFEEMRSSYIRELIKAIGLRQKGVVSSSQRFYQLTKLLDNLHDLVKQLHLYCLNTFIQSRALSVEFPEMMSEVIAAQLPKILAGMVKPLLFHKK
Outline: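 HEK 293T PR-UAS-bla reporter cells, 2% charcoal-stripped FBS; 6 hr settle at 37C/5% CO2, compound (DMSO) 16 hr, LiveBLAzer B/G FRET substrate 2 hr RT, fluorescence intensity read.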

[10] = qHTS assay to identify small molecule antagonists of the TGF-beta/Smad signaling pathway - cell viability counter screen (AID 1346824; active = well fitted curve in the direction sought with a large enough effect in the repeat runs; an effect the other way counts as inactive or inconclusive; also: nearly all actives have a fitted effect of over 50% in size)
Outline: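 Cytotoxicity counter-screen run in the same wells as the beta-lactamase Smad reporter read: CellTiter-Glo luminescence after 30 min at room temperature. HEK 293T SBE-bla cells had 5 hr compound exposure at 37 C with TGF-beta1 (0.25 ng/mL stock).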

[11] = qHTS assay to identify small molecule agonists of the TGF-beta/Smad signaling pathway - cell viability counter screen (AID 1346829; active = well fitted curve in the direction sought with a large enough effect in the repeat runs; an effect the other way counts as inactive or inconclusive; also: top concentration of the series differs between compounds; nearly all actives have a fitted effect of over 45% in size)
Outline: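 In parallel with the Smad reporter read, viability of HEK 293T cells stably carrying SBE-bla is quantified by ATP luminescence following 5 hr compound treatment.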

[12] = qHTS assay to identify small molecule agonists of the TGF-beta/Smad signaling pathway (AID 1346859; active = well fitted activation curve with a large enough effect in the signal ratio in the repeat runs, not every such curve was filed as active; the % refers to the signal ratio; also: series mostly up to about 77 µM)
Outline: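 Read-out: fluorescence at 460 and 530 nm (405 nm excitation) after a 2 hr room-temperature incubation with beta-lactamase FRET substrate. SBE-bla HEK 293T cells had been treated with test compounds for 5 hr at 37 C.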

[13] = qHTS assay to identify small molecule agonists of the estrogen receptor beta (ER-beta) signaling pathway - cell viability counter screen (AID 1259380; active = well fitted curve in the direction sought with a large enough effect in the repeat runs; an effect the other way counts as inactive or inconclusive; also: nearly all actives have a fitted effect of over 30% in size; also: potency is read from the fitted curve at half-maximal effect)
Outline: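 ER-beta-UAS-bla HEK293T cells in medium with 2% charcoal-stripped FBS were preincubated 6 hr at 37C, dosed with compound in DMSO for 16 hr, then after the bla read, CellTiter-Glo was added for 30 min at room temperature; luminescence recorded.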

[14] = molecular target: Estrogen receptor (Homo sapiens) (UniProt P03372); test: qHTS assay to identify small molecule agonists of the estrogen receptor alpha (ER-alpha) signaling pathway in the presence of an antagonist (AID 1259383); also: top concentration of the series differs between compounds; nearly all actives have a fitted effect of over 15% in size
Sequence of Estrogen receptor (Homo sapiens) (P03372 whole entry, looked up): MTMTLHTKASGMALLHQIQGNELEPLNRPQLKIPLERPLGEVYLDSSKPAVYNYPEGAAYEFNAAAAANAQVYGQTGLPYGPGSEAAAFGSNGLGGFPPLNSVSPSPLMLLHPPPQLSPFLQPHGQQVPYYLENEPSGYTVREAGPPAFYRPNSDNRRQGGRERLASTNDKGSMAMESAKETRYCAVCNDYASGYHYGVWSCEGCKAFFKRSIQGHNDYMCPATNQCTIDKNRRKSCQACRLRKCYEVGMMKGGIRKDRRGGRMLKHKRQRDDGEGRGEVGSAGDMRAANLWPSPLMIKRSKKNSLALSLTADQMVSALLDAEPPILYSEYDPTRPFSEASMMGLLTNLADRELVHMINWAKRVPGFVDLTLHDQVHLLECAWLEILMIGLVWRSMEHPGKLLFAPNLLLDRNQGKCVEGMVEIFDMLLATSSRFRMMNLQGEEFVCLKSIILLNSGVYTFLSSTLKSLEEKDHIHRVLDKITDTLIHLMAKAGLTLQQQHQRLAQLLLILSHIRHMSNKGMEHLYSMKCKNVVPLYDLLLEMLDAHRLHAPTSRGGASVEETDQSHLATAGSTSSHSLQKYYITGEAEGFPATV
Outline: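 VM7Luc4E2 cells (endogenous full-length ER-alpha, 4×ERE-luciferase) were precultured 5 days in phenol red-free medium with 10% charcoal-stripped FBS, given 10.0nM ICI-182,780 (final), then treated with compounds at 15 concentrations for 22hr at 37C; luminescence read with ONE-Glo.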

[15] = qHTS assay to identify small molecule antagonists of the progesterone receptor (PR) signaling pathway - cell viability counter screen (AID 1346798; active = well fitted curve in the direction sought with a large enough effect in the repeat runs; an effect the other way counts as inactive or inconclusive; also: series mostly up to about 92 µM; nearly all actives have a fitted effect of over 50% in size)
Outline: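 Luminescence readout (CellTiter-Glo, 30 min, RT) of viability in PR-UAS-bla HEK293T cells exposed to compound and R5020 agonist for 16 hr at 37C, 5% CO2; run in the same wells as the beta-lactamase reporter read.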

[16] = qHTS assay to identify small molecule agonists of the progesterone receptor (PR) signaling pathway - cell viability counter screen (AID 1346799); also: nearly all actives have a fitted effect of over 45% in size
Outline: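 HEK293T PR-UAS-bla, 3,000 cells/well, 2% charcoal-stripped FBS; 6 h settle, compound 16 h at 37C/5% CO2; LiveBLAzer 2 h RT, then CellTiter-Glo 30 min RT, luminescence read.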

[17] = molecular target: Progesterone receptor (Homo sapiens) (UniProt P06401); test: qHTS assay to identify small molecule antagonists of the progesterone receptor (PR) signaling pathway (AID 1346795; active = well fitted inhibition curve with a large enough effect in the signal ratio in the repeat runs, not every such curve was filed as active; the % refers to the signal ratio)
Outline: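 Beta-lactamase reporter, HEK293T PR-UAS-bla line; 2% charcoal-stripped FBS; 6 hr pre-incubation, 37C/5% CO2. Compound + R5020 1 nM final, 16 hr. LiveBLAzer B/G FRET substrate, 2 hr RT; fluorescence intensity read.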

[18] = molecular target: Thyrotropin-releasing hormone receptor (Homo sapiens) (UniProt P34981); test: qHTS assay to identify small molecule antagonists of the thyrotropin-releasing hormone receptor (TRHR) signaling pathway (AID 1346877; active = well fitted inhibition curve with a large enough effect in the repeat runs, not every such curve was filed as active; also: series mostly up to about 51 µM)
Sequence of Thyrotropin-releasing hormone receptor (Homo sapiens) (P34981 whole entry, looked up): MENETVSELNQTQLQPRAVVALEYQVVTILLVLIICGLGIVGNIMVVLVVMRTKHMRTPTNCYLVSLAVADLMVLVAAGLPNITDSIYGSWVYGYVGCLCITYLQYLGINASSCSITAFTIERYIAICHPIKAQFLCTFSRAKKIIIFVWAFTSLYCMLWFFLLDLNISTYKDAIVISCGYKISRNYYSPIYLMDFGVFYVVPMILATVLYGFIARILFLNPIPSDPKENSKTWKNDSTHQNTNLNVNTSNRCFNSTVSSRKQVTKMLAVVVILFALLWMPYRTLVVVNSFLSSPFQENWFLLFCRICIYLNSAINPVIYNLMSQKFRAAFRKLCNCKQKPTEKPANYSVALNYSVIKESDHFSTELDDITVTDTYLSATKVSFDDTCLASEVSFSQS
Outline: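 TRHR-expressing HEK293 cells were seeded, cultured 18 h at 37 °C, then loaded with calcium dye for 2 h. Compounds were pre-incubated 5 min at room temperature before 1 nM TRH (final) was added, and kinetic fluorescence was recorded for 3 min.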

[19] = molecular target: Thyrotropin-releasing hormone receptor (Homo sapiens) (UniProt P34981); test: qHTS assay to identify small molecule agonists of the thyrotropin-releasing hormone receptor (TRHR) signaling pathway (AID 1346891); also: series mostly up to about 58 µM
Outline: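 HEK293/TRHR cells, 1500 per well, 18 h 37 °C; Ca dye 2 h 37 °C; pin-tool compound addition (agonist mode); kinetic fluorescence 3 min, 1 s reads; 15 concentrations, triplicate.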

[20] = molecular target: Androgen receptor (Homo sapiens) (UniProt P10275); test: qHTS assay to identify small molecule agonists of the androgen receptor (AR) signaling pathway in the presence of an antagonist (AID 1259381); also: nearly all actives have a fitted effect of over 15% in size
Sequence of Androgen receptor (Homo sapiens) (P10275 whole entry, looked up): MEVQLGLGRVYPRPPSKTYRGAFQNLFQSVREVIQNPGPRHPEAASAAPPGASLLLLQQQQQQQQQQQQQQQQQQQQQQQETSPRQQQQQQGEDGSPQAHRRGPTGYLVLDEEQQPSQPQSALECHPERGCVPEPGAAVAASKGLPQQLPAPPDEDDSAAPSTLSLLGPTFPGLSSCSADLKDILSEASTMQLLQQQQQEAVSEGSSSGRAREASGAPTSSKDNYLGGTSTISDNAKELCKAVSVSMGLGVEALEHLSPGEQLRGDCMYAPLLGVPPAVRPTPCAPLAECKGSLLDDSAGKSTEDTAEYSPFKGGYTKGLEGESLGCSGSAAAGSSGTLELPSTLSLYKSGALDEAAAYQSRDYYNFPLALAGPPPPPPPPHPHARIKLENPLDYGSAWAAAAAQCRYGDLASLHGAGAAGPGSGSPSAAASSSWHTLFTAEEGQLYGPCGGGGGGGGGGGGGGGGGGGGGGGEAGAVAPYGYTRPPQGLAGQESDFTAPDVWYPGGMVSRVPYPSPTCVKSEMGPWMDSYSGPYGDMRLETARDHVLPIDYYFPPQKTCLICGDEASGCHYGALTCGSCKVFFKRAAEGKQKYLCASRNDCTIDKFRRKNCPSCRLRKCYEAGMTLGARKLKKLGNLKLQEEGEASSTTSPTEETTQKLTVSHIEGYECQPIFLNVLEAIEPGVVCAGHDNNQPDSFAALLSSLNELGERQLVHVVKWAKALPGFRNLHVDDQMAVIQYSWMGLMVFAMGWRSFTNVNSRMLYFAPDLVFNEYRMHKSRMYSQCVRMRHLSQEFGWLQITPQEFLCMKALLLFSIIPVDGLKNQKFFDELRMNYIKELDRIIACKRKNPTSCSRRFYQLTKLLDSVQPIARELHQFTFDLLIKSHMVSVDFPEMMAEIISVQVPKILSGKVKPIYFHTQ
Outline: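 MDA-kb2 human breast carcinoma cells carrying an MMTV-luciferase reporter (AR- and GR-responsive) were treated with compounds at 15 concentrations plus 3.0uM final nilutamide for 16hr at 37C without CO2; luminescence was read after ONE-Glo addition.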

Measured: Potency

S=C([S-])NCCNC(=S)[S-].[Mn+2]
inactive: [1] | [2] | [3] | [4] | [5] | [6] | [7] | [8] | [9] | [10] | [11] | [12]

CCCCCCCCCCO[C@@H]1O[C@H](CO)[C@@H](O)[C@H](O)[C@H]1O
inactive: [2] | [4] | [13] | [5] | [14] | [6] | [7] | [8] | [9] | [15] | [16] | [10] | [11] | [12]
active: [1] 61.1 µM

Cc1ccc(C(=O)Oc2ccc(C(O)CNC(C)(C)C)cc2OC(=O)c2ccc(C)cc2)cc1 (stereo not drawn)
inactive: [1] | [2] | [14] | [7] | [8] | [9] | [17] | [15] | [16] | [10] | [18] | [19]
active: [13] 26.6 µM | [6] 0.0362 µM

C[C@@H](c1ncncc1F)C(O)(Cn1cncn1)c1ccc(F)cc1F (stereo partly drawn)
inactive: [1] | [4] | [13] | [20] | [5] | [14] | [6] | [7] | [8] | [9] | [17] | [15] | [16] | [10] | [11] | [12] | [18] | [19]

CC(C)(C)Cl
inactive: [1] | [3] | [4] | [13] | [5] | [14] | [6] | [7] | [8] | [9] | [17] | [15] | [16] | [10] | [11] | [12] | [18] | [19]

O=C(O)C1(C(=O)O)CCC1.[NH2-].[NH2-].[Pt+2]
inactive: [1] | [3] | [4] | [13] | [5] | [14] | [6] | [7] | [8] | [9] | [17] | [15] | [16] | [10] | [11] | [12] | [18] | [19]

C=C(C)C(=O)OCC
inactive: [1] | [3] | [4] | [13] | [5] | [14] | [6] | [7] | [8] | [15] | [16] | [10] | [11] | [12] | [19]

O=S(c1cc(Cl)cc(Cl)c1O)c1cc(Cl)cc(Cl)c1O
inactive: [4] | [20] | [6] | [7] | [8] | [16] | [10] | [11] | [12] | [18] | [19]
active: [1] 21.1 µM | [13] 29.8 µM
